High-throughput results: PubChem, The Scripps Research Institute Molecular Screening Center
DAX1 inh-1 = DAX1 (NR0B1) inhibitors on StAR promoter, primary screen, cell-based, luminescence, SF-1 (NR5A1), full-length DAX-1; inhibition, % at 6.8 µM; HEK293T StAR-luciferase reporter, SF-1/DAX-1 repression relief; AID 652010, 2013; 370,000 compounds, 1.1% hits;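 active = inhibition above the mean over all tested compounds plus 3 SD, cut at about 3.6% in these data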;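 also: 0% = DAX-1 cells with DMSO and 100% = cells lacking DAX-1 with DMSO; higher inhibition means more luminescence from relief of DAX-1 repression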
hcDAF-12 act = H. contortus DAF-12 nuclear receptor activators, primary screen, cell-based, luminescence, HEK293, lit1-tk-luc reporter | 370,000 compounds, 1.4% hits | activation, % at 6.8 µM | HEK293 hcDAF-12 lit1-tk-luc reporter; 0% DMSO, 100% Δ7-dafachronic acid;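 active = activation above the mean of all tested compounds plus 3 SD, cut at about 5.5% in these data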;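 also: 100% = response to 3 µM Δ7-dafachronic acid high control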
ssDAF12 agonist = S. stercoralis DAF-12 nuclear receptor activators, primary screen, cell-based, luminescence, HEK293, GRIP1 co-expression, lit1-tk-luc; Nuclear hormone receptor DAF-12 (Strongyloides stercoralis); HEK293 ssDAF-12/GRIP1 lit1-tk-luc reporter; % of 3 µM dafachronic acid response; activation, % at 6.8 µM; 370,000 compounds, 1% hits;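 active = activation above the mean over all tested compounds plus 3 SD, cut at about 0.9% in these data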;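 also: 0% = DMSO-only wells and 100% = 3 µM delta7-dafachronic acid wells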
DAX1 inh-2 = DAX1 (NR0B1) inhibitors, primary screen, cell-based, HEK293, Gal4-DAX1, luciferase luminescence; inhibition, % at 6.75 µM; Nuclear receptor subfamily 0 group B member 1 (Homo sapiens), P51843; AID 504766, 2011; 340,000 compounds, 0.99% hits; HEK293 Gal4-DAX1 luciferase reporter;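 active = inhibition above the mean over all tested compounds plus 3 SD, cut at about 4.2% in these data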;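 also: 0% = DAX1-transfected cells with DMSO and 100% = empty-vector control cells with DMSO; inhibition shows as a rise in luminescence from relieved DAX1 repression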
Target sequence (P51843 207-470 limits assumed): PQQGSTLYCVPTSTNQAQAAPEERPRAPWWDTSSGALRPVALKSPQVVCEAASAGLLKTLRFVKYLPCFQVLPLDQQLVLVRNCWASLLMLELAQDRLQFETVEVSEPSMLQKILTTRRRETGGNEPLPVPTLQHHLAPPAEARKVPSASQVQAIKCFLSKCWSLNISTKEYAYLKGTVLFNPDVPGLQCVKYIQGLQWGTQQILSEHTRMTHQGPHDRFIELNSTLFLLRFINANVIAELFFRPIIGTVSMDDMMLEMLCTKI
hgDAF-12 ag = H. glycines DAF-12 receptor agonists, primary screen, cell-based, luminescence, HEK293, GAL4 fusion, UAS-luciferase | Nuclear hormone receptor DAF-12 (Heterodera glycines), GAL4 fusion | HEK293 GAL4-hgDAF12 UAS-luciferase reporter, agonist luminescence; normalized to butyrate control | activation, % at 6.8 µM | 370,000 compounds, 1.8% hits | AID 687014, 2013;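 active = activation above a cutoff set at the mean of all screened compounds plus 3 SD, cut at about 10% in these data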;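 also: 0% = DMSO wells and 100% = sodium butyrate wells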
GAA850 FXN act = FXN promoter activators, primary screen, cell-based, luciferase luminescence, HEK293 lucGAA850; HEK293 lucGAA850 FXN promoter luciferase reporter, 24 h; percent of 10 µM SAHA response; activation, % at 6 µM; 360,000 compounds, 0.56% hits; AID 540364, 2011;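 active = activation above the average of all compounds screened plus 3 SD, cutoff fixed separately per campaign, cut at about 7.5% in these data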;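 also: 0% = DMSO wells and 100% = 10 µM SAHA wells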
* marks the source's active call; other numbers are inactive results; . = no result given. Compounds with a hit are over-represented: about 4.5% of the library has one in this group of screens.

SMILES	DAX1 inh-1	hcDAF-12 act	ssDAF12 agonist	DAX1 inh-2	hgDAF-12 ag	GAA850 FXN act
CCn1c(CNC(=O)Cc2ccc(OC)cc2)n[nH]c1=S	4.1*	-1	-2	-1	0	2
NC(=O)c1ccc(N=Cc2c(O)ccc3ccccc23)cc1	0	-1	-1	0	-3	1
O=C(O)/C=C/C(=O)Nc1ccc2c(c1)C(=O)c1ccccc1C2=O	2	5	0	0	13*	5
CN1CCN(CC(O)COc2ccccc2)CC1 (stereo unspecified)	1	5	0	2	13*	-1
Cc1cc(C)nc(N/N=C/c2c[nH]c3ccccc23)n1	0	5	1	1	0	5
CC(OC(=O)c1n[nH]c2ccccc12)C(=O)Nc1ccccc1[N+](=O)[O-] (stereo unspecified)	0	3	1.0*	-1	4	3
COc1ccc(C)c2sc(N(CCN(C)C)C(=O)/C=C/c3cccs3)nc12	0	6.1*	1.2*	0	1	1
O=C(CSc1ccc2ccccc2n1)c1ccc2c(c1)OCO2	3	5	2.3*	2	10	4
COc1ccc(N2C(=O)/C(=C/c3ccc([N+](=O)[O-])cc3)C=C2c2ccccc2)cc1	1	-2	1.2*	1	0	0
CCOC(=O)C1CCCN(C(=O)Cc2ccc(OC)c(OC)c2)CC1 (stereo unspecified)	-1	-2	-1	.	-1	1
CCn1c(C)nc2cc(C(=O)NNC(=S)Nc3ccc(F)cc3)ccc21	3.7*	1	0	2	10	5
[O-][n+]1c2ccccc2c2n1CCN=C2c1ccc(Cl)cc1	0	5	0	2	4	4
CCOc1cccc2cc(-c3csc(NC(=O)CCC(=O)N4CCC(C)CC4)n3)c(=O)oc12	0	-2	-1	1	2	5
O=C(CSc1nc2c(cnn2-c2ccccc2)c(=O)[nH]1)NC1CCS(=O)(=O)C1 (stereo unspecified)	1	-1	-1	5.7*	-1	0
Oc1ccccc1C=NN=CC=Cc1ccccc1	0	1	-1	4	3	2
Cc1cc(-c2nnc(CCC(=O)NCC(C)c3ccccc3)o2)no1 (stereo unspecified)	1	-1	0	1	-1	2
Cc1cccc(C)c1NC(=O)C1(C)CSCC(=O)N1CCCn1ccnc1 (stereo unspecified)	1	-2	2.1*	.	-1	.
O=C(Cn1cc(C(F)(F)F)ccc1=O)N1CCCc2ccccc21	-1	1	0	0	-1	0
CCOC(=O)C1CCN(C(=O)c2ccccc2CCc2ccccc2)CC1	0	-1	-2	-3	0	0
C[C@H]1[C@@H](OC(=O)NCc2ccco2)CC[C@@]23CCCN2C(=O)CCC[C@@H]13	.	0	-1	.	4	.
CC(C)C(=O)N1CCC1(C)C(=O)Nc1cc(-c2ccccc2)nn1C (stereo unspecified)	2	1	-1	.	8	1
O=C(COc1ccc(F)cc1)NNC(=O)Cn1ccc(C(F)(F)F)n1	-2	-1	-1	1	-2	-1
c1csc(-c2nc3ccccc3s2)c1	0	2	-1	4.6*	7	5
CN(CCc1ccccn1)C(=O)c1cccnc1Oc1ccccc1	0	1	-1	6.4*	0	1
COc1ccc(S[C@]2(C(=O)N3CCN(C(C)=O)CC3)CC(=O)N(C(=O)C3CC3)[C@@H]2c2ccc(OC)cc2)cc1	-2	-2	0	.	-2	.
SMILES	DAX1 inh-1	hcDAF-12 act	ssDAF12 agonist	DAX1 inh-2	hgDAF-12 ag	GAA850 FXN act
CN(Cc1cccc(F)c1)C(=O)c1cccc(S(=O)(=O)N2CCN(Cc3ccccc3)CC2)c1	-2	-3	-1	0	-4	0
CC1(C)Nc2ccccc2C(=O)N1NC(=O)c1ccccc1	1	5.7*	0	0	5	0
C#CCSc1nc(=O)c2cccnc2n1-c1ccc(C)cc1	-1	-1	-2	4.5*	-3	3
CC(C)CNC(=S)NNC(=O)CC(C)O (stereo unspecified)	0	0	-1	1	-1	1
Cc1cc2nc(-c3ccc(SCC(=O)Nc4ccc(S(=O)(=O)N5CCCC5)cc4)nc3)[nH]c2cc1C	3.7*	4	0	0	10	1
O=C(NCc1cccc(Cl)c1)c1ccc(-c2cccnc2)c2ccoc12	0	-2	-2	.	-2	2
CCCC1(c2ccccc2)NC(=O)N(CC(=O)Nc2cc(C)ccc2OC)C1=O (stereo unspecified)	0	0	-1	1	-2	1
Cc1cc(C(=O)Nc2ccc(N3CCCCC3)cc2)no1	3	5	0	1	11*	1
O=C(Nc1ccc(S(=O)(=O)Nc2nccs2)cc1)C1=NN(c2ccccc2)C(=O)CC1	1	4	1.2*	0	-1	2
Cc1ccc(CNC(=O)Nc2ccc(F)cc2)n1C	0	2	0	0	0	0
COC(=O)c1cn(Cc2cccnc2)c(=O)c2ccccc12	0	-2	0.9*	-1	-1	6
C=CCNC(=O)C12CCC(C)(C(=O)[C@H]1Br)C2(C)C (stereo partly specified)	0	1	0	6.9*	0	-1
CCCCCCC[N+](CC)(CC)CCCCc1ccc(Cl)cc1	-5	-2	-2	-1	-4	-1
COc1ccc(CCNC(=O)COC(=O)CSc2ccc(C(N)=O)cc2[N+](=O)[O-])cc1OC	1	0	-1	0	2	-1
Cn1c(-c2ccccc2F)cc2onc(-c3ccccc3)c2c1=O	5.0*	4	0	5.5*	12*	2
Cc1ccc2nc(NC(=S)NC(=O)c3ccco3)sc2c1	1	3	0	5.2*	12*	2
CC(=O)C1=C(S(=O)(=O)c2ccc(C)cc2)CS(=O)(=O)C1	0	1	-1	0	-4	4
COc1ccc2c(c1)CN1C(=O)N(Cc3ccccc3)S(=O)(=O)CC21 (stereo unspecified)	-1	-1	0	.	4	.
COC(=O)[C@]12C[C@H](CC(=O)N3CCSCC3)C(=O)N(CCc3ccc(OC)c(OC)c3)C1=C[C@H](C(C)(C)C)O[C@@H]2C	0	-2	-1	.	-2	.
Cc1ccc(Nc2nc(-c3sc(N)nc3C)cs2)cc1	1	5.8*	0	2	5	4
Cc1ccc(/C=N/NC(=O)C2(C)CC2(Br)Br)cc1 (stereo unspecified)	0	0	2.0*	-1	-1	1
